Screening data: PubChem BioAssay, National Center for Advancing Translational Sciences (NCATS)
SNCA expr inh: inhibitors of alpha-synuclein (SNCA) gene expression; HEK-293 SNCA-luciferase knock-in, luminescence, 24 h; Potency, µM (titrated, usually from 57.2 µM), for the others: at the top dose activity change, negative = inhibition, actives largely listed as inhibitors; 0.17% of 140,000 active; AID 1671194;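 also: plate controls were DMSO cells for no effect and cell-free wells for full effect; nearly all actives have a fitted effect of over 45% in size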
FLuc inh: blocks purified firefly luciferase enzyme activity | purified P. pyralis luciferase, luminescence, biochemical | Potency, µM (top dose mostly 115 µM), usual class: inhibitors | 2.5% of 76,000 active | AID 1347043; also: % is scaled to controls: 0 for no effect and ±100 for the full control effect; nearly all actives have a fitted effect of over 65% in size
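Purified P. pyralis luciferase (10nM final) in 50mM Tris acetate pH 7.5, 10mM Mg acetate, 0.01% Tween-20, 0.05% BSA with 10uM D-luciferin and 10uM ATP. Compounds titrated qHTS. Luminescence imaged on CCD.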
NIH3T3 tox: cytotoxic compounds in NIH 3T3 cells; NIH 3T3 viability, CellTiter-Glo ATP luminescence, 48-72 h; Potency, µM (doses to about 96.7 µM), without a hit: at the highest dose activity change, negative = cytotoxicity, hits mostly inhibitors; 4.3% of 94,000 active; AID 1345082; also: % is scaled to controls: 0 for no effect and ±100 for the full control effect; nearly all actives have a fitted effect of over 55% in size
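Viability of NIH 3T3 cells after 48 or 72 hr compound treatment at 37 °C was assessed by CellTiter-Glo, with luminescence imaged following a 10 min room-temperature step.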
HEK293 tox: HEK 293 cell cytotoxicity; 6.6% of 94,000 active; HEK 293 viability, ATP luminescence (CellTiter-Glo), 48-72 h; Potency, µM (series often up to 115 µM), inactives show at the highest dose activity change, negative = cytotoxicity, most hits filed as inhibitors; also: % is scaled to controls: 0 for no effect and ±100 for the full control effect; nearly all actives have a fitted effect of over 60% in size
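Luminescence from cellular ATP, measured with CellTiter-Glo, indicates HEK 293 viability. Cells plated at 250 cells/well are treated with compound for 48 or 72 hr at 37 degree Celsius before reagent addition.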
hNpr1 antagonist: antagonists of human natriuretic peptide receptor Npr1; AID 1347048; Potency, µM (top dose mostly 46.3 µM), for the others: at the highest dose activity change, negative = inhibition, usual class: inhibitors; HEK293 hNpr1 GloSensor cGMP, ANP-stimulated luminescence; 1.6% of 76,000 active; P16066; calls by dose curve; also: % is scaled to controls: 0 for no effect and ±100 for the full control effect; nearly all actives have a fitted effect of over 60% in size
Target sequence (P16066 whole entry, looked up): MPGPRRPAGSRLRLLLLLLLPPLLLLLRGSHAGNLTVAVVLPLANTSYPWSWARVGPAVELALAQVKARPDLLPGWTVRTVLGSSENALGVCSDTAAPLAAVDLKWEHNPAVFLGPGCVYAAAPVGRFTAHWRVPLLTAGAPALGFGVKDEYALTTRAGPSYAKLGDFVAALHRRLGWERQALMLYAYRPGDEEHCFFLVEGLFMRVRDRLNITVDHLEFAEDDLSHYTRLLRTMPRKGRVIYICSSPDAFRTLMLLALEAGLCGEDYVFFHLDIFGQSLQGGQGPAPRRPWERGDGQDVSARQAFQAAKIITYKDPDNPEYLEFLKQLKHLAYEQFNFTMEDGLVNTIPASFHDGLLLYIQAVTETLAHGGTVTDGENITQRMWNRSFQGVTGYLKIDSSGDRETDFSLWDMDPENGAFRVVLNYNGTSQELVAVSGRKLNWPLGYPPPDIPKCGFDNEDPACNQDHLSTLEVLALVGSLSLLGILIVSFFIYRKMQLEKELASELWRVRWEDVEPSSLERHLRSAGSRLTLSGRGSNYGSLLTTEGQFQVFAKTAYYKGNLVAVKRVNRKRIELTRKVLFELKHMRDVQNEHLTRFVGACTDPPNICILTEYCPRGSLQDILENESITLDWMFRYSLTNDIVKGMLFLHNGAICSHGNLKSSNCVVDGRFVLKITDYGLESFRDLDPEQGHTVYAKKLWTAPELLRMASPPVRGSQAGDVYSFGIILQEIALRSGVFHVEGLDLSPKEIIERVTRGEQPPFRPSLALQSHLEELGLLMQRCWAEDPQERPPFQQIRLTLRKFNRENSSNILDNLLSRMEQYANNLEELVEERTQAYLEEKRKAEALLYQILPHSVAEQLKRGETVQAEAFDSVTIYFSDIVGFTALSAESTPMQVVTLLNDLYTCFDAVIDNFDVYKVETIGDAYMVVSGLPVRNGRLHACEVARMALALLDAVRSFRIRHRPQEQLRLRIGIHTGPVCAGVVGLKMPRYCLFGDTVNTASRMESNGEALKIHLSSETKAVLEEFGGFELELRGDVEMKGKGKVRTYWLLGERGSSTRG
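HEK293 cells stably expressing human Npr1 and cGMP GloSensor pGS-40F, loaded 2 h with 2% GloSensor reagent, given compound 30 min at room temperature. Luminescence read before and 20 min after 0.1 nM hNppA.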
HEK293 viab: counter-screen for SNCA expression inhibitors: cell viability; HEK-293-SNCA-luc viability, GF-AFC fluorescence, 24 h; Potency, µM (highest dose often 57.1 µM), for inactives: top-dose activity change, negative = cytotoxicity, most hits filed as cytotoxic; 0.12% of 150,000 active; AID 1671193;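 also: 0% = DMSO-treated cells and -100% = medium-only wells without cells; nearly all actives have a fitted effect of over 30% in size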
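HEK-293-SNCA-luc cells (1500/well) plated 24 h, then exposed 24 h to a dilution series; GF-AFC added 30 min at 37C, fluorescence 405/540 nm; normalised to medium-only and DMSO wells, Hill fit.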
NPR1 antag cnf: hNpr1 antagonism, confirmation assay | shares compounds with hNpr1 antagonist | HEK293 hNpr1 cGMP GloSensor luminescence, ANP-stimulated | Potency, µM (highest dose often 57.6 µM), for the others: at the highest dose activity change, negative = inhibition, hits mostly inhibitors | 76% of 1,400 active | AID 1347044; calls by dose curve; also: nearly all actives have a fitted effect of over 70% in size
Npr2 selectivity: antagonizes human Npr2, subtype selectivity check | HEK293 hNpr2 GloSensor cGMP luminescence, CNP-stimulated | Potency, µM (titrated, usually from 57.6 µM), without a hit: at the top dose activity change, negative = inhibition, hits mostly inhibitors | 67% of 1,400 active | AID 1347046 | shares compounds with hNpr1 antagonist; calls by dose curve; also: nearly all actives have a fitted effect of over 70% in size
FLuc counter: counter-screen for Npr1 antagonists: firefly luciferase inhibitors; shares compounds with hNpr1 antagonist; AID 1347047; purified FLuc enzyme, luminescence, Km substrate; 0.7% of 1,400 active; Potency, µM (top dose mostly 57.6 µM), for inactives: at the highest dose activity change, negative = inhibition, usual class: inhibitors; also: 0% is about no effect
GloSensor cGMP: counter-screen for Npr1 antagonists: GloSensor control cell line. shares compounds with hNpr1 antagonist. HEK293 GloSensor cGMP, SNP-stimulated, luminescence. Potency, µM (titrated, usually from 57.6 µM), for the others: top-dose activity change, negative = inhibition, hits mostly inhibitors. 69% of 1,400 active. AID 1347051; calls by dose curve; also: % is scaled to controls: 0 for no effect and ±100 for the full control effect; nearly all actives have a fitted effect of over 70% in size
* = called active by the depositor; i = inactive; ? = inconclusive; nt = not tested or not shown; [ ] = remark or other dose. Sampled rows, rich in hits. Any-hit rate of the full collection: about 7.2%. Unless noted, calls follow the shape of the dose curve; as a rule, active = well fitted curve in the direction sought with a large enough effect; inconclusive = small, poorly fitted or top-dose-only effect, or another doubt; inactive = no such curve, though single readings can be large; an effect the other way counts as inactive or inconclusive. Potency is read from the fitted curve at half-maximal effect.

SMILES | SNCA expr inh | FLuc inh | NIH3T3 tox | HEK293 tox | hNpr1 antagonist | HEK293 viab | NPR1 antag cnf | Npr2 selectivity | FLuc counter | GloSensor cGMP
NCC(=O)N1CCC(n2nccc2NC(=O)c2ccc3c(c2)OCO3)CC1 | 3.4% | i | 1.4% | -12.3% | 2.7% | -4.7% | nt | nt | nt | nt
O=C1C[C@@H]2CCN(Cc3ccccc3)C[C@@H]2CCN1C1CCCCC1 | -4.1%[87.6 µM] | i | -4.0%[138 µM] | -16.2%[172 µM] | 0.4%[70.6 µM] | 4.1%[87.6 µM] | nt | nt | nt | nt
CS(=O)(=O)N1CCc2ccc(C(=O)Nc3ccc(Oc4ccccc4)cc3)cc21 | -25.4% | i | -20.9% | ? | 1.58µM* | ? | 2.73µM* | 3.43µM* | -0.6% | 2.43µM*
Cc1cccc(NC(=O)Cn2c(N(C)Cc3ccccc3)nc(C)cc2=O)c1 | -12.9% | i | ? | ? | 20µM* | 10.5% | 21.7µM* | 21.7µM* | -2.5% | 21.7µM*
CC(=O)c1cccc(NC(=O)O[C@@H]2CO[C@H]3[C@@H]2OC[C@@H]3NC(=S)Nc2cccc3ccccc23)c1 | -11.1% | i | ? | ? | 8.91µM* | -27.5% | 12.2µM* | 17.2µM* | 0.4% | 13.7µM*
O=C(c1ccc2c(c1)OCO2)N1CCN(c2cc(-c3ccc(Cl)cc3)[nH]n2)CC1 | 8.0% | i | ? | ? | ? | 6.0% | 24.3µM* | ? | -11.4% | 24.3µM*
O=C(Nc1ccc(Cl)cc1Cl)c1cn2c(n1)CN(C(=O)c1ccccc1)CC2 | 0.6% | nt | ? | ? | nt | -5.4% | 21.7µM* | 21.7µM* | -9.7% | 19.3µM*
COc1ccc(-c2ccc3nnc(CNC(=O)c4cccc5[nH]ccc45)n3n2)cc1 | 10.8% | i | ? | ? | 7.5% | ? | nt | nt | nt | nt
CC(C)N1C(=O)CO[C@H]2CCN(Cc3ccccc3Cl)CC[C@@H]21 | -23.0%[87.6 µM] | i | ? | ? | 2.82µM* | -15.2%[87.6 µM] | 7.89µM* | 11.1µM* | 3.2%[86.2 µM] | 6.27µM*
CNC(=O)c1cc(C)nc2onc(C3CCCN3C(=O)c3ccncc3)c12 (configuration not stated) | nt | nt | -22.3% | -4.2% | nt | nt | nt | nt | nt | nt
CC1CCN(c2nc3ccc(C(=O)NCc4ccccc4Cl)cc3s2)CC1 | 190.5% | nt | nt | nt | nt | 8.2% | nt | nt | nt | nt
CCc1cccc(NC(=O)Cn2c(N(C)Cc3ccccc3)nc(C)cc2=O)c1 | ? | i | ? | ? | 8.91µM* | -8.8% | 10.9µM* | 12.2µM* | 0.5% | 9.68µM*
Cn1cc(-c2cccc(O)c2)c2nc(COc3ccc(Cl)cc3)cn2c1=O | ? | i | ? | 31.6µM* | 35.5µM* | ? | 39.6µM* | ? | -27.2%[86.2 µM] | 35.3µM*
O=C1CCC2(CCN1Cc1ccccc1)CCN(S(=O)(=O)c1cccs1)CC2 | 17.0% | i | ? | ? | ? | 1.8% | ? | -28.5% | -0.1% | ?
CN1CCC2(C1)CN(CC1CCOCC1)c1ccc(C(=O)NCCc3ccccc3)cc12 (configuration not stated) | 14.9%[87.6 µM] | i | ? | ? | 7.5%[70.6 µM] | 4.9%[87.6 µM] | nt | nt | nt | nt
COc1ccc(Br)c(C(=O)N[C@@H]2C=C(C(=O)N[C@H](CC(C)C)C(N)=O)C[C@@H](O)[C@@H]2O)c1 | -9.2% | i | i | i | -4.6% | 11.7% | nt | nt | nt | nt
Cc1ccc(CNC(=O)[C@H]2CN(Cc3ccccc3)C[C@H]2C(=O)O)o1 | 22.7% | i | -22.8% | -9.6% | -16.6% | 16.0% | nt | nt | nt | nt
COc1ccccc1Cn1c(=O)c(C(=O)N2CCN(C(=O)Cc3cccc(Cl)c3)CC2)nc2cccnc21 | 9.5% | nt | ? | ? | nt | -3.5%[12.5 µM] | nt | nt | nt | nt
O=C(c1ccc(N2CCC(O)CC2)nc1)N1CCC(Oc2cccnc2)CC1 | ? | i | -20.5% | -26.4% | 1.8% | 6.3% | nt | nt | nt | nt
Cc1ccc2c(n1)N(C)[C@H](CO)CCN(Cc1ccc(F)c(F)c1)C2 | -14.6%[87.6 µM] | i | -25.9%[174 µM] | ? | -2.6%[70.6 µM] | -2.0%[87.6 µM] | nt | nt | nt | nt
COc1cccc(NC(=O)c2cnc3c(c2)N(C(=O)Cc2ccc(C(C)C)cc2)CCC3)c1 | ? | i | ? | 22.4µM* | 11.2µM* | ? | 19.3µM* | 19.3µM* | 0.3% | 17.2µM*
CC(C)c1nncn1C1CCN(S(=O)(=O)c2cccc(Cl)c2)CC1 | -14.9% | i | -24.2% | -20.8% | ? | 5.3% | ? | ? | 0.1% | 24.3µM*
COc1ccc(C(=O)N2CCN(c3cc(-c4ccc(Cl)cc4)[nH]n3)CC2)cc1F | ? | i | ? | ? | 11.2µM* | -6.8% | 13.7µM* | 19.3µM* | 0.4% | 10.9µM*
CC(=O)N1CCc2cc(S(=O)(=O)CCC(=O)N3CCC(CCOc4ccccc4)C3)ccc21 (configuration not stated) | ? | i | -19.9% | -16.9% | 10µM* | -5.1% | 27.3µM* | ? | 2.6% | ?
O=C(NCc1cccc(F)c1)c1c(OCC2CC2)cc(=O)n2c1CCCCC2 | -5.3% | i | ? | -6.1% | 2.0% | 8.8% | nt | nt | nt | nt
O=C(NCc1ccc(C(F)(F)F)cc1)C1CN(C2CCCCC2)C(=O)N1 (configuration not stated) | -5.1% | nt | ? | ? | nt | 4.9%[12.5 µM] | nt | nt | nt | nt
CN(Cc1nc(Cc2ccccc2Cl)no1)Cc1cccc2cnccc12 | -5.4% | i | ? | ? | 14.1µM* | -12.8% | 10.9µM* | 12.2µM* | 0.4% | 10.9µM*
COc1ccc(C2Cn3nnc(C(=O)N4CCN(C(=O)Cc5ccccc5Cl)CC4)c3CO2)cc1 (configuration not stated) | 4.4% | i | -0.3% | ? | ? | 4.4% | 12.2µM* | 15.3µM* | 1.2% | 10.9µM*
N#Cc1cccc(NC(=O)O[C@@H]2CO[C@H]3[C@@H]2OC[C@@H]3Nc2nccc(-c3cccc(F)c3)n2)c1 | ? | i | 22.4µM* | 10µM* | 11.2µM* | ? | 19.3µM* | 19.3µM* | 0.7% | 19.3µM*
